Assay results taken from PubChem BioAssay AID624049 (National Center for Advancing Translational Sciences (NCATS), 2012).
Activity calls are given as the source filed them. A call without a number means that no potency is given here. The call rests on the fitted dose curve; in most records, active means well fitted inhibition curve with a large enough effect; inactive means no such curve, though single readings can be large or run the other way.

These molecules were tested against Dual specificity protein kinase CLK3 (Homo sapiens) (UniProt P49761) (assay: Reaction Biology data for inhibitors of CLK3: Probe SAR). Settings: Reaction Biology CLK3 kinase assay, 10 uM ATP; series mostly up to 10 µM.
Dual specificity protein kinase CLK3 (Homo sapiens), sequence (P49761 whole entry, looked up, canonical isoform): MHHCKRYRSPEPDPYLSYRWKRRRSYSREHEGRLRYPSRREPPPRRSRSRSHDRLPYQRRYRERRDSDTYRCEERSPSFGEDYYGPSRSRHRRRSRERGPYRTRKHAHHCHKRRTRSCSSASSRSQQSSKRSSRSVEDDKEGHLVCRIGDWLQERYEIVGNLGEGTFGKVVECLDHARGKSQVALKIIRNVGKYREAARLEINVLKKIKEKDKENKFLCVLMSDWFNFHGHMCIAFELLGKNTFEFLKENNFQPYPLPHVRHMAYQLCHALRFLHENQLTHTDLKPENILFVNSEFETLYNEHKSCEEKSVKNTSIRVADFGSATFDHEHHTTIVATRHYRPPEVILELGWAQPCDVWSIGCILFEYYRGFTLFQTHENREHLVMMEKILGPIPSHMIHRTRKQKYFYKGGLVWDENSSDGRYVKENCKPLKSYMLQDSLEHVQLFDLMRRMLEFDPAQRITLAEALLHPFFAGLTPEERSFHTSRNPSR
Text: Alternative splicing of pre-mRNAs plays a major role in the regulation of eukaryotic gene expression. Alternative splicing is now thought to be one of the primary reasons for the complexity of higher organisms leading to an average of three protein isoforms per gene. Aberrant splicing can lead to a number of diseases and is known to play a role in rare genetic diseases such as progeria syndrome. Hutchinson-Gilford Progeria Syndrome (HGPS) is a pediatric premature aging disease caused by a spontaneous mutation in the lamin A/C (LMNA) gene due to a single point mutation in the lamin A gene effecting 1 in 4 million people. To identify both specific splicing modulators of the lamin A gene as well as general splicing modulators, a cell-based HTS assay was developed using a minigene reporter system (AIDs, 1459 & 1487). […] This AID summarizes the characterization of lead compounds in Clk3. NIH Molecular Libraries Probe Production Centers Network [MLPCN] NIH Chemical Genomics Center [NCGC] MLPCN Grant: MH084827 Assay Submitter (PI): Tom Misteli
Compound IC50s were determined at Reaction Biology (http://www.reactionbiology.com) with ten concentration points starting at 10 uM in the assay using a 3-fold dilution series. The control compound staurosporine was also tested in the 10-dose IC50 mode with the same 3-fold serial dilution, again starting at 10 uM. All kinase reactions were performed using 10 uM ATP in the assay. 100% activity was taken from kinase reactions with DMSO alone (the vehicle used for compound stock solutions).

Row | SMILES | Potency
1 | c1cncc(CNc2ccnc(-c3ccc4cn[nH]c4c3)n2)c1 | inactive
2 | c1cncc(CNc2nccc(-c3ccc4[nH]ncc4c3)n2)c1 | 2660 nM (active)
3 | Clc1ccc(CNc2ncncc2-c2ccc3c(c2)OCO3)cc1Cl | inactive
4 | c1nc(NCC2CCCO2)c2cc(-c3ccc4c(c3)OCO4)ccc2n1 (stereo not drawn) | 836 nM (active)
5 | Clc1cc(Cl)cc(CNc2ncncc2-c2ccc3c(c2)OCO3)c1 | inactive
6 | FC(F)(F)c1cc(Br)cc(Nc2nccc(-c3ccc4c(c3)OCO4)n2)c1 | inactive
7 | c1cc(-c2ccc3c(c2)OCO3)nc(Nc2ccc3c(c2)OCO3)n1 | inactive
8 | Clc1ccc(CNc2nccc(-c3ccc4[nH]ncc4c3)n2)cc1Cl | 2930 nM (active)
9 | COc1cccc(-c2ccnc(NCc3ccc(Cl)cc3)n2)c1 | inactive
10 | Clc1ccc(CNc2ccnc(-c3ccc4[nH]ncc4c3)n2)cc1Cl | inactive
11 | Clc1ccc(Nc2nccc(-c3ccc4c(c3)OCO4)n2)cc1 | inactive
12 | Cc1nc(CN(C)c2ncnc3ccc(-c4ccc5[nH]ncc5c4)cc23)cs1 | 792 nM (active)
13 | c1cncc(CNc2nccc(-c3ccc4c(c3)OCO4)n2)c1 | 1470 nM (active)
14 | Cc1nc(CNc2ncnc3ccc(-c4ccc5c(c4)OCO5)cc23)cs1 | 1260 nM (active)
15 | Cc1nc(CN(C)c2ncnc3ccc(-c4ccc5c(c4)OCO5)cc23)cs1 | 403 nM (active)
16 | O=[N+]([O-])c1cc(Nc2nccc(-c3ccc4c(c3)OCO4)n2)cc(C(F)(F)F)c1 | inactive
17 | Brc1ccc(CNc2nccc(-c3ccc4c(c3)OCO4)n2)cc1Br | 3230 nM (active)

Row | SMILES | Potency
18 | Cc1c(-c2ccnc(NCc3cccnc3)n2)sc(=O)n1C | inactive
19 | Clc1ccc(CNc2nccc(-c3ccc4c(c3)OCO4)n2)cc1Cl | 3630 nM (active)
20 | c1cncc(CNc2ccnc(-c3ccc4[nH]ncc4c3)n2)c1 | inactive
21 | COc1ccc(-c2ccnc(NCc3ccc(Cl)cc3)n2)cc1 | inactive
22 | COc1cccc(-c2ccnc(NCc3ccc(Cl)c(Cl)c3)n2)c1 | inactive
23 | FC(F)(F)c1cccc(Nc2nccc(-c3ccc4c(c3)OCO4)n2)c1 | inactive
24 | COc1ccc(-c2ccnc(NCc3ccc(Cl)c(Cl)c3)n2)cc1OC | inactive
25 | Clc1cc(Cl)cc(CNc2nccc(-c3ccc4c(c3)OCO4)n2)c1 | inactive
26 | Brc1cc(Br)cc(CNc2nccc(-c3ccc4c(c3)OCO4)n2)c1 | inactive
27 | Clc1ccc(CNc2nccc(-c3ccc4cn[nH]c4c3)n2)cc1Cl | inactive
28 | Clc1ccc(CNc2ccnc(-c3ccc4c(c3)OCO4)n2)cc1Cl | inactive
29 | Cc1c(-c2ccnc(NCc3ccc(Cl)cc3)n2)sc(=O)n1C | inactive
30 | Clc1ccc(CNc2ncncc2-c2ccc3c(c2)OCO3)cc1 | inactive
31 | COc1ccc(-c2ccnc(NCc3ccc(Cl)c(Cl)c3)n2)cc1 | inactive
32 | Clc1ccc(CNc2nccc(-c3ccc4c(c3)OCCO4)n2)cc1Cl | inactive
33 | c1cncc(CNc2ncncc2-c2ccc3c(c2)OCO3)c1 | inactive
